Laboratory results from PubChem BioAssay AID504616 (Sanford-Burnham Center for Chemical Genomics, 2011).
This is one part of the list.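 The calls were made as follows: active = mean activity change at or below -40% when tested at 20 µM; inactive = the rest.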

experiment: Rh110 fluorescence interference by putative Apaf-1 activators, confirmation, artefact control for Apaf-1 activator project, biochemical, 20 µM (AID 504616); conditions: quenched caspase reaction, Ex480/Em540, at 20 µM

Fluorescence interference (activity change), inactive:
O=C(Nc1cccc(-c2nc3ccccc3[nH]2)c1)c1ccc(C(=O)Nc2cccc(-c3nc4ccccc4[nH]3)c2)cc1 7.06%
COc1ccc(C2c3ccc(O)cc3Oc3ncn(CCCO)c(=N)c32)cc1OC (configuration not stated) -0.45%
Cc1nn(CC(=O)Nc2ccc(C#N)cc2)c(C)c1[N+](=O)[O-] -2.47%
N#CC1(C#N)C(C(=O)C23CC4CC(CC(C4)C2)C3)C12CCOCC2 (configuration not stated) -0.76%
COc1ccc(S(=O)(=O)N2CCCCC2)cc1NC(=O)c1cc([N+](=O)[O-])ccc1N1CCOCC1 4.4%
COC(CNC(=O)Cn1ncc2ccsc2c1=O)OC -3.81%
CC(C)OCCCNC(=S)N1CCC(C(=O)c2ccc3c(c2)OCCO3)CC1 3.57%
O=c1[nH]c2c(c(=O)n1Cc1ccccc1)CCC2 13.7%
Clc1cccc(-c2nc3nc4ccccc4nc3n2Cc2ccco2)c1 6.33%
COc1cc(C2C(C#N)=C(N)Oc3n[nH]c(-c4ccccn4)c32)cc(OC)c1OC (configuration not stated) 14.4%
COc1cc(C(=O)NCc2nnc(SCC(=O)Nc3nc4ccc(C)cc4s3)o2)cc(OC)c1OC -5.21%
Cc1ccc(Nc2nc(CSc3nnc(-c4ccncc4)n3-c3ccccc3C)cs2)cc1 11.6%
O=c1[nH]cnc2c1c(-c1ccccc1)cn2-c1ccc(F)cc1 13.3%
COC(=O)C(C)N(C#N)c1nc(C)nc(C)n1 (configuration not stated) 3.06%
C=CC1=C(C(=O)O)N2C(=O)[C@@H](NC(=O)/C(=N\OCC(=O)O)c3csc(N)n3)[C@H]2SC1 11.7%
CN(C)S(=O)(=O)c1ccc(C(=O)NCCN=C2NS(=O)(=O)c3ccccc32)cc1 8.9%
Nc1cc(C(F)(F)F)ccc1N1CCOCC1 -1.22%
COc1ccccc1OCC(=O)Nc1c2c(nn1-c1ccc(F)cc1)CS(=O)(=O)C2 9.44%
O=C(CSc1ccc(-c2ccc(-n3cccn3)cc2)nn1)Nc1ccc([N+](=O)[O-])cc1 2.63%
C=CC1=C(C(=O)O)N2C(=O)[C@@H](NC(=O)/C(=N/OCC(=O)O)c3csc(N)n3)[C@H]2SC1 3.12%
Cc1ccc(S(=O)(=O)N2CCOCC2)cc1C(=O)NC(=S)N(Cc1ccccc1)C(C)C 3.5%
Cc1cc(NC(=O)c2cccc(N3C(=O)CCC3=O)c2)no1 0.61%
